In all, about 87,000 compounds went through this assay and about 360 (0.41%) were called active. The list comes from a sample in which actives are over-represented; it also holds similar structures and randomly drawn compounds. Values without a mark were called inactive. Rule as the data show it: active = cytotoxicity above about 50%; inactive = the rest.

Here are results for 66 molecules from PubChem BioAssay AID620 (Sanford-Burnham Center for Chemical Genomics, 2007).

This experiment is described as follows: cytotoxicity in HT1080 fibrosarcoma cells, cell-based, fluorescence readout (AID 620).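 Also: cells exposed to compound overnight then 4 h with Alamar Blue; 0% = vehicle DMSO and 100% = killing control.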 Particulars: HT1080 viability, at 10 µM, hits give high values.
For the molecule `Cc1cc(C(=O)OCC(=O)N2CCN(C(=O)c3ccco3)CC2)c(C)n1-c1ccc(F)cc1`, the cytotoxicity was -4.9%.
The figure for `O=C(NCc1cccs1)C1CC(c2ccccc2O)=NO1` (stereo unspecified) is -1.4%.
For the molecule `CC(=C/c1ccccc1)/C=N/NC(=O)c1cnccn1`, the cytotoxicity was -7.1%.
The figure for `COc1ccc(-n2nnc3c(=O)n(C/C=C/c4ccccc4)cnc32)cc1` is -3.8%; for `CCOc1ccccc1NC(=O)CN(c1ccc(C)cc1)S(=O)(=O)c1c(C)noc1C` it is -3.3%.
Regarding `Cc1cc(NC(=O)COC(=O)c2cccc(S(=O)(=O)N3CCOCC3)c2)no1`, the cytotoxicity is 8.4%.
In the case of `Cc1cc(=O)oc2cc(OCC3CC(c4ccc(Cl)cc4)=NO3)ccc12` (stereo unspecified), the cytotoxicity was -6.9%.
On to `Cc1onc(-c2ccccc2)c1C(=O)Nc1cccc(C#N)c1`, for which the cytotoxicity was -1.8%.
As for `CC(=O)Nc1ccc(-c2cc(NC(C)=O)n(-c3ccccc3)n2)cc1`, the cytotoxicity is -2.5%.
Consider `Cc1cccc(-c2noc(CCC(=O)NCc3ccco3)n2)c1`, for which the cytotoxicity is 7.3%.
Turning to `CCOC(=O)c1[nH]c2c(c1C)C(=O)CC(c1ccco1)C2` (stereo unspecified), the cytotoxicity was 66% (active).
For `COc1ccccc1-c1cc(C(F)(F)F)nc(S(=O)(=O)CCCC(=O)O)n1`, the cytotoxicity was -3.7%.
Turning to `Cc1ccc(C2CC(=O)Nc3cc4c(cc32)OCCO4)s1` (stereo unspecified), the cytotoxicity was 7.9%.
`Cc1cc(NC(=O)COC(=O)c2ccc(NS(=O)(=O)c3ccc(C)c(C)c3)cc2)no1`: the cytotoxicity is -8.8%.
On to `CCCc1cc(=O)[nH]c(SCC(=O)C(C)(C)C)n1`, for which the cytotoxicity was -8.7%.
On to `C=CCn1c(NC)cc(=O)n(C)c1=O`, for which the cytotoxicity was 9.8%.
Then `COc1cc(C2C(C#N)=C(C)NC3=C2C(=O)c2ccccc23)cc(OC)c1OC` (stereo unspecified), with 68.6% (active); and `O=C(c1cccs1)N(Cc1ccco1)Cc1cc2ccccc2[nH]c1=O`, with -4.8%.
The figure for `O=C(N/N=C/C(Br)=C/c1ccccc1)c1n[nH]c2c1CCC2` is 66.4% (active).
With `CC(C)(C)c1ccc(C(=O)Nc2cnccn2)cc1`, the cytotoxicity is -0.1%.
The figure for `C[C@@H](C(=O)NCCc1c[nH]c2ccccc12)[C@@H]1C[C@@]1(C)[C@@H](NC(=O)OCc1ccccc1)c1ccccc1` is 0.9%; for `CC(CN1c2ccccc2Sc2ccccc21)N(C)C` (stereo unspecified) it is 11.7%.
The figure for `CCN1CCCC1CNC(=O)CN1C(=O)COc2ccc(C)cc21` (stereo unspecified) is -4.1%; for `CCOC(=O)c1[nH]c(C)c(C(=O)Nc2cc(OC)ccc2OC)c1C` it is 58% (active).
As to `Cc1c(C(=O)Nc2nnc(C(F)(F)F)s2)oc2ccccc12`, the cytotoxicity was 82.5% (active).
As to `COc1ccccc1NC(=O)N1CCC(c2nc3cc(C)c(C)cc3[nH]2)CC1`, the cytotoxicity was 72.8% (active).
For `Cc1cc(C)cc(N(CC(=O)N2CCN(Cc3ccccc3)CC2)S(=O)(=O)c2c(C)noc2C)c1`, the cytotoxicity was -0.8%.
Then `CC(=O)NC1C(=O)N(C)c2ccc(Br)cc21` (stereo unspecified), with -16.4%; and `COC(=O)Nc1nc2ccc(C(=O)c3ccccc3)cc2[nH]1`, with 61.1% (active); and `CCCC1(C)SC(NC(C)=O)=NN1C(C)=O` (stereo unspecified), with -1.8%.
As to `CCn1ncc(C2=NOC(C(=O)NCC(C)C)C2)c1C` (stereo unspecified), the cytotoxicity is 1.4%.
The figure for `O=C(NCCCN1CCCC1=O)c1cccs1` is 1.9%.
The figure for `COCCNC(=O)C(c1cccs1)N(C(=O)Cn1nnc2ccccc21)c1ccccc1` (stereo unspecified) is 2.1%; for `CCOc1ccccc1NS(=O)(=O)c1cccs1` it is 56.5% (active).
As for `COc1ccc(OC)c(C2CC(=O)c3c([nH]c(C(=O)OC(C)C)c3C)C2)c1` (stereo unspecified), the cytotoxicity was 10.6%.
`NC(=O)C(c1ccccc1)C1CCCCC1` (stereo unspecified): the cytotoxicity was 5.9%.
`O=C(NCCc1c[nH]c2ccccc12)c1cnc2sccn2c1=O`: the cytotoxicity is -1.9%.
In the case of `CCNc1nc(NC(C)C)nc(NS(=O)(=O)c2ccc(Cl)cc2)n1`, the cytotoxicity is -8.8%.
The figure for `COc1ccccc1NC(=O)N(Cc1ccco1)Cc1cc2cccc(C)c2[nH]c1=O` is -8%; for `CCOC(=O)c1[nH]c(C)c(C(=O)NCc2ccc(C)cc2)c1C` it is -8.9%; for `Cc1csc(NC(=O)c2cc3c(s2)CCCCC3)n1` it is -7.3%.
On to `O=C(O)Cc1ccc(C(=O)c2cccs2)s1`, for which the cytotoxicity is 6.9%.
Take `CCCC(=O)Nc1ccc(NC(=O)CCc2ccccc2)cn1`: the cytotoxicity is 8.6%.
As for `COc1cccc(OCC(=O)Nc2c(C(=O)Nc3ccc(OC)cc3OC)oc3ccccc23)c1`, the cytotoxicity was 2.3%.
Regarding `CCOC(=O)c1c(C)sc2c1N(C(=O)CN1CCOCC1)c1cc(Cl)ccc1S2`, the cytotoxicity was 12.4%.
The figure for `O=C(Nc1ccc(N2CCCC2)c(Cl)c1)c1ccc(Br)o1` is 12.7%; for `O=C(CSc1oc(-c2ccc(F)cc2)nc1S(=O)(=O)c1ccc(F)cc1)NCC1CCCO1` (stereo unspecified) it is 4.4%.
Turning to `Cc1ccc(NC2=C/C(=N\S(=O)(=O)c3cccs3)c3ccccc3C2=O)c(C)c1`, the cytotoxicity is 61.6% (active).
The figure for `CC(C)CC(C(=O)NC1CCCC1)N(Cc1cccs1)C(=O)c1snc(C(N)=O)c1N` (stereo unspecified) is -7.5%; for `Cc1cc(=O)[nH]c(N2CCc3ccccc3C2)n1` it is 1.4%.
As to `CCSc1nnc(NC(=O)c2ccc3c(c2)OCO3)s1`, the cytotoxicity was 55.2% (active).
As for `COc1ccc(C(=O)/C=C(\N)C(F)(F)F)c(O)c1`, the cytotoxicity was -3.6%.
For `COc1ccc(S(=O)(=O)Nc2cc(Cl)ccc2OC)cc1`, the cytotoxicity is 70.9% (active).
Consider `CN1/C(=C\C(=O)c2ccco2)C(C)(C)c2ccccc21`, for which the cytotoxicity is 9%.
Take `O=C(CN(C1CCCCC1)S(=O)(=O)c1ccccc1)NCc1cccnc1`: the cytotoxicity was 1.3%.
With `Cc1ccc(NC(=O)c2oc3c(c2C)C(=O)CC(C)(C)C3)cc1`, the cytotoxicity is -0.8%.
`O=C(Nc1ccc(-c2nc3ccc(NC(=O)c4cccs4)cc3[nH]2)cc1)c1cccs1`: the cytotoxicity is 16.4%.
Then `c1ccc2sc(-c3ccc4c(c3)OCO4)nc2c1`, with 0.6%; and `CCc1ccccc1NS(=O)(=O)c1ccc2[nH]cc(C(=O)NCC3CCCO3)c(=O)c2c1` (stereo unspecified), with 3.1%.
Regarding `CCOC(=O)c1c(C)oc2c(F)c(F)c(F)c(F)c2c1=O`, the cytotoxicity was 96.5% (active).
`COc1ccc(NS(=O)(=O)c2cc(OC)ccc2NC(=O)c2cc(C)oc2C)cc1`: the cytotoxicity was 54% (active).
`COc1ccc(C2=NOC(C(=O)NCc3ccco3)C2)cc1OC` (stereo unspecified): the cytotoxicity was 46.5%.
Regarding `CC1=CC(C)(C)N(C(=O)C(C)N2C(=O)c3ccccc3C2=O)c2ccc(C)cc21` (stereo unspecified), the cytotoxicity is 5.3%.
As to `Cc1cc(C(=O)NCCN2CCN(c3cccc(Cl)c3)CC2)n(-c2ccccc2)n1`, the cytotoxicity is 55.9% (active).
On to `CC(C)C1N(c2ccccc2)C(N)=C(C#N)C1(C#N)C#N` (stereo unspecified), for which the cytotoxicity is -5.5%.
As for `Cc1cc(N2CCN(C(=O)c3ccco3)CC2)n2ncc(-c3ccccc3)c2n1`, the cytotoxicity was 5.6%.
